Most compounds without a hit are left out; they make up all but 10% or so of the library.
PLK1 PBD block = qHTS for Inhibitors of PLK1-PDB (polo-like kinase 1 - polo-box domain): Primary Screen. Serine/threonine-protein kinase PLK1 (Homo sapiens), P53350. Plk1 PBD binding of FITC phosphopeptide, fluorescence polarization. Potency, µM, inactives show max response, negative = inhibition, usual class: inhibitors. actives 2.8% (n = 360,000). AID 720504, 2013; also: potency is read from the fitted curve at half-maximal effect; series mostly up to about 57 µM; nearly all actives have a fitted effect of over 65% in size
G9a block = qHTS Assay for Inhibitors of Histone Lysine Methyltransferase G9a | actives 8.8% (n = 350,000) | Potency, µM (highest dose often 102 µM), without a hit: at the highest dose activity, negative = inhibition, usual class: inhibitors | G9a H3K9 monomethylation, AlphaScreen, 2 h | Histone-lysine N-methyltransferase EHMT2 (Homo sapiens), Q96KQ7; also: potency is read from the fitted curve at half-maximal effect; nearly all actives have a fitted effect of over 75% in size
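Chemiluminescent proximity detection of H3K9 monomethylation, read after 10 min bead incubation in the dark. Reaction: 20 nM G9a, 500 nM biotin-H3K9 peptide, 20 uM SAM cofactor, 2 h, room temperature, following 15 min enzyme-compound preincubation.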
Sfp inh = qHTS Assay for Inhibitors of Bacillus subtilis Sfp phosphopantetheinyl transferase (PPTase); 4'-phosphopantetheinyl transferase ffp (Bacillus subtilis), Q9F4F7; Biochemical Sfp PPTase activity, qHTS; Potency, µM, for inactives: largest response in the series, negative = inhibition, most hits filed as inhibitors; actives 3.5% (n = 310,000);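 also: the enzyme is Sfp with the accession as filed and its product quenches rhodamine fluorescence; potency is read from the fitted curve at half-maximal effect; 0% = enzyme reaction without inhibitor and -100% = no enzyme wells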
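Fluorescence-quenching assay with 15 nM Sfp, 5 uM rhodamine-CoA and 12.5 uM BHQ-2-labelled ybbR peptide in pH 7.6 Hepes/MgCl2 buffer. Enzyme was pre-incubated with compound for 15 min at room temperature. Rate was taken from the 30-min fluorescence change (525/598 nm).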
MmCpn inh = Inhibitors of TCP-1 ring complex (TRiC) of Methanococcus maripaludis (MmCpn): qHTS; Chaperonin Mm-Cpn (Methanococcus maripaludis); purified Mm-Cpn ATPase, ADP Transcreener TR-FRET; Potency, µM (top dose mostly 76.9 µM), inactives show at the highest dose activity, negative = inhibition, most hits filed as inhibitors; actives 0.031% (n = 330,000); also: potency is read from the fitted curve at half-maximal effect; nearly all actives have a fitted effect of over 80% in size
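ATPase turnover read by TR-FRET ADP competition (Eu cryptate antibody/ADP-d2, 665/590 nm): 10uM ATP final, 25nM Mm-CPN final, 30 min 37degC after 10-min compound preincubation, pH 7.4 Tris/KCl/MgCl2/DTT buffer.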
VDR inh = Inhibitors of the vitamin D receptor (VDR): qHTS; actives 0.93% (n = 400,000); VDR-SRC2-3 peptide fluorescence polarization, 2 h; Potency, µM, for the others: max response, negative = inhibition, usual class: inhibitors; also: potency is read from the fitted curve at half-maximal effect
Target sequence (P11473 whole entry, looked up): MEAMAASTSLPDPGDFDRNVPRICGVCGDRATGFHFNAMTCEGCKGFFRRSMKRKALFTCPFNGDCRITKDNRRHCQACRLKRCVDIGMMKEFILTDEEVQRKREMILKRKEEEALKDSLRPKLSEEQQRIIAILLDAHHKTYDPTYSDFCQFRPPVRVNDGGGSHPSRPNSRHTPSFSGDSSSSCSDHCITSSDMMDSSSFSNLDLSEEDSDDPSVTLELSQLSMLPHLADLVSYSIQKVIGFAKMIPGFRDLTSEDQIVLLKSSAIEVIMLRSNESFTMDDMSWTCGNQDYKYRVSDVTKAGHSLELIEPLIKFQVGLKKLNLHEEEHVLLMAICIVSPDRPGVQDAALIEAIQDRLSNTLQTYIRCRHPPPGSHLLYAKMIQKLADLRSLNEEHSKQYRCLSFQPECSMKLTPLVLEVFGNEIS
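Fluorescence polarization assay measuring small-molecule disruption of VDR binding to the coregulator peptide SRC2-3. Compounds were pin-transferred (23 nl) into the reagent mix and incubated 2 h at room temperature before reading.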
CCT modulator = High-Throughput Screening for Modulators of Cytosolic Chaperonin Activity. purified chaperonin ATPase assay, HTRF ADP detection, 30 min. activity change, % (test concentration not listed), hits read low. actives 0.3% (n = 360,000); in the data active = activity change below about -30%
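Enzyme 40 or 20 nM (batch-dependent) in Tris pH 7.4/KCl/MgCl2/DTT; cpd 76 uM single point; ATP 10 uM; 30 min 37 °C; Transcreener ADP HTRF detection, 30 min RT; ratio 665/615.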
Starred values were filed as active, the others as inactive; ! = a repeat was not active; [ ] = dose if it differs, or a comment. Unless noted, calls follow the shape of the dose curve; as a rule, active = well fitted curve in the direction sought with a large enough effect; inconclusive = small, poorly fitted or top-dose-only effect, or another doubt; inactive = no such curve, though single readings can be large; an effect the other way counts as inactive or inconclusive. Unless noted, % is scaled to controls: 0 for no effect and ±100 for the full control effect.

COc1cccc(CNC(=O)c2c3c(nc4ccccc24)C(=O)N(C2CCCCC2)C3)c1 was read as G9a block 0%[59 µM] and VDR inh 11%.
O=C(CN1C(=O)C(c2ccc(F)cc2)=NC12CCCCCC2)Nc1ccccc1Cl was read as G9a block 47%[59 µM] and VDR inh 19%.
Oc1c(I)cc(I)c2cccnc12 was read as PLK1 PBD block inconclusive, G9a block 50µM*, Sfp inh 50µM*!, MmCpn inh 2%, VDR inh 35µM*! and CCT modulator -1.
Screening COc1cc(/C=N/Nc2snc(SC)c2C#N)ccc1O returned PLK1 PBD block -3%, G9a block inconclusive, Sfp inh -22%, MmCpn inh 1%, VDR inh 1% and CCT modulator -1.
Screening Cc1nc2c(C(=O)NCc3ccc(F)cc3)c[nH]n2c(=O)c1Cl returned PLK1 PBD block inconclusive, G9a block 50µM*, Sfp inh 13%, MmCpn inh -7%, VDR inh -17% and CCT modulator -2.
O=C(O)CNS(=O)(=O)c1ccc2c3c(cccc13)C(=O)N2 was read as PLK1 PBD block -10%, Sfp inh -1%, MmCpn inh -16%, VDR inh -20% and CCT modulator 0.
CCOC(=O)C(CCc1ccccc1)NC(C)C(=O)N1Cc2cc(OC)c(OC)cc2CC1C(=O)O (configuration not stated) was read as G9a block -27%[12.7 µM], Sfp inh 18% and VDR inh 9%.
Screening CCCc1c(O)nc(SCCN(CC)CC)[nH]c1=O returned PLK1 PBD block -6%, G9a block 8%[12.7 µM], Sfp inh -17%, MmCpn inh 1%, VDR inh -5% and CCT modulator -3.
For COc1ccc(-c2nc(CS(=O)CC(=O)NC3CCCC3)c(C)o2)cc1 (configuration not stated) the results were PLK1 PBD block 27µM*, G9a block -19%, Sfp inh 13%, MmCpn inh 1%, VDR inh inconclusive and CCT modulator -2.
Screening Nc1ccccc1SCC(=O)Nc1ccc(N2CCOCC2)cc1 returned PLK1 PBD block 0%, G9a block 45µM*, Sfp inh 6%, MmCpn inh 1%, VDR inh inconclusive and CCT modulator 1.
Screening COc1ccc(OC)c(Nc2nc(-c3sc(N)nc3C)cs2)c1 returned PLK1 PBD block inconclusive, G9a block 32µM*, Sfp inh 8.9µM*, MmCpn inh -6%, VDR inh 9% and CCT modulator -3.
COc1ccc(-c2cc(OC(=O)c3ccc(F)cc3)c3c(C)oc(C)c3c(=O)c2)cc1 was read as G9a block 25µM*, Sfp inh inconclusive and MmCpn inh 0%.
COC(=O)c1c(-c2ccc(Cl)cc2)noc1N1CCN(c2cccc(OC)c2)CC1 was read as G9a block 12%[59 µM] and VDR inh 7%.
`COCC(=O)Nc1ccc(N2CCCC2)c(S(=O)(=O)Nc2ccccc2OC)c1` gave PLK1 PBD block -12%, G9a block 19%[2.33 µM], MmCpn inh -1%, VDR inh -11% and CCT modulator -2.
Screening CCC(=O)N1CCc2cc(S(=O)(=O)NC(CC(C)C)C(=O)Nc3ccc(CC)cc3)ccc21 (configuration not stated) returned G9a block 6%[59 µM] and VDR inh -10%.
Screening O=C(COc1ccc(Cl)cc1)Nc1nc(-c2ccncc2)cs1 returned PLK1 PBD block 9.5µM*, G9a block 7.9µM*, Sfp inh 22µM*, MmCpn inh -1%, VDR inh inconclusive and CCT modulator -1.
For COc1ccc(CNC(=O)c2ccc(NC(=O)N3CCSc4ncccc43)cc2)c(OC)c1 the results were G9a block inconclusive and VDR inh -2%.
`O=C(Nc1ccc(Cl)cc1F)C1CCCN(C2=NS(=O)(=O)c3ccccc32)C1` (configuration not stated) gave PLK1 PBD block -4%, G9a block 50µM*, MmCpn inh 1%, VDR inh -5% and CCT modulator -3.
Screening CCOC1=NS(=O)(=O)c2ccccc21 returned PLK1 PBD block -6%, G9a block 16%[59 µM], Sfp inh 4%, MmCpn inh 0%, VDR inh 4% and CCT modulator -5.
Screening C=CCNc1ccc(N2C(=O)CCCC2=O)cc1[N+](=O)[O-] returned PLK1 PBD block -1%, G9a block 8%[2.33 µM], Sfp inh 12%, MmCpn inh 1%, VDR inh 0% and CCT modulator 1.
CC(=O)c1cnc(-c2ccccn2)s1 was read as PLK1 PBD block 21µM*, G9a block 32µM*, Sfp inh -28%, MmCpn inh -3%, VDR inh -29% and CCT modulator -4.
C=C(CC(=O)OC)C[C@]1(CC(=O)OC)CC2(CC=C(C)C)C(=O)C(C(=O)c3ccccc3)=C(OC(=O)c3ccc(Br)cc3)C(CC=C(C)C)(C1)C2=O (some centres not stated) was read as Sfp inh 1%.
`CCc1sc(C(=O)Nc2ncccc2O)cc1C` gave PLK1 PBD block -4%, G9a block 35µM*, Sfp inh inconclusive, MmCpn inh -6%, VDR inh 12% and CCT modulator -1.
`CCc1ccc(NC(=O)CC2C(=O)OCCN2CC)cc1` (configuration not stated) gave G9a block 1.8µM* and VDR inh -29%.
CC(=O)OC(C(=O)Nc1nccs1)c1ccccc1 (configuration not stated) was read as PLK1 PBD block 7%, G9a block -8%, Sfp inh 19%, MmCpn inh 0%, VDR inh 20% and CCT modulator 3.
For CCn1c(SCCC(=O)O)nnc1-c1cccnc1 the results were PLK1 PBD block -9%, G9a block 45µM*, Sfp inh 15%, MmCpn inh -2%, VDR inh 2% and CCT modulator -2.

Screens deposited in PubChem by National Center for Advancing Translational Sciences (NCATS).
